LmPK inh: blocks Leishmania mexicana pyruvate kinase activity; Q27686; purified LmPK, Kinase-Glo ATP luminescence, 1 h; Potency, µM (highest dose often 57.5 µM), hits mostly inhibitors; 290,000 tested, 0.37% active
Target sequence (Q27686 whole entry, looked up): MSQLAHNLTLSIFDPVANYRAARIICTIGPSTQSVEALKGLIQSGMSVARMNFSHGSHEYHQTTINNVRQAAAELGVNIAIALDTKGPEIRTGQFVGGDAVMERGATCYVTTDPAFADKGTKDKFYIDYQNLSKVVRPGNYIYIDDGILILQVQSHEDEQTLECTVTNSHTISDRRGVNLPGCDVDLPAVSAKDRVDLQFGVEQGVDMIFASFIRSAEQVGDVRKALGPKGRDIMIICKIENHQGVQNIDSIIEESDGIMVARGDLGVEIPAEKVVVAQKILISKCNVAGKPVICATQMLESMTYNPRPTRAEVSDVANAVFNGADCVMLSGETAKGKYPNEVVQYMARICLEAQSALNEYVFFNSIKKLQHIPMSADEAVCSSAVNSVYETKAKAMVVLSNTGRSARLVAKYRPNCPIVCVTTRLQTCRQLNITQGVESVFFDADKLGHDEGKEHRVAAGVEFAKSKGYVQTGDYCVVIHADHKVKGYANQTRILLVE
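Kinase-Glo luminescence read after 1 h RT reaction of 0.1 nM LmPK with 0.5 mM PEP and 0.1 mM ADP. Activity scaled between uninhibited and enzyme-free controls.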
RE007 growth inh: less growth of the S. pombe RE007 Vpr strain; S. pombe RE007 Vpr strain, BacTiter-Glo ATP luminescence, 24 h; Potency, µM (top dose mostly 92.2 µM), most hits filed as inhibitors; 360,000 tested, 0.21% active; active = well fitted falling curve with a large enough effect; inconclusive = small, poorly fitted or top-dose-only effect; inactive = no such curve, though single readings can be large or run the other way; also: nearly all actives have a fitted effect of over 50% in size
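Fission yeast strain RE007, carrying one chromosomally integrated HIV-1 vpr copy, was seeded at OD 0.01 in PMG+AL medium with 23 nL pinned compound. After 24 h at 30 °C and 99% humidity, viability was read by BacTiter-Glo luminescence.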
Cycloheximide cs: counter-screen hit for Shiga toxin inhibitors, cycloheximide; cell reporter, cycloheximide protein synthesis inhibition counterscreen; max response, %; 300,000 tested, 12% active; AID 2314; in the data active = max response mostly above about 13%, no sharp cut-off; inactive = mostly below about 14%; also: read at 38.3 µM for the half of the compounds with a filed dose
Giardia FBPA inh: inhibitors of Giardia lamblia fructose-1,6-bisphosphate aldolase; A8B2U2; purified Giardia FBPA; Potency, µM (doses to about 59.6 µM), actives largely listed as inhibitors; 290,000 tested, 0.71% active; also: nearly all actives have a fitted effect of over 55% in size
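40 nM FBPA preincubated 10 min at RT with compound (up to 57.5 uM final), then substrate plus GAPDH/TPI/NAD/arsenate coupling and diaphorase/resazurin added. Fluorescence read after 20 min at RT, 525/598 nm.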
Tb PYK inh: T. brucei pyruvate kinase inhibition; Q57TT1; TbPYK enzyme, Kinase-Glo Plus ATP luminescence, 45 min; Potency, µM (series often up to 76.8 µM), most hits filed as inhibitors; 410,000 tested, 0.12% active; AID 624173; also: nearly all actives have a fitted effect of over 50% in size
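ADP (130 uM final) triggers the TbPYK reaction after compound addition; incubation is 45 min at room temperature. Kinase-Glo Plus is then added and luminescence imaged. Normalized data are fitted to concentration-effect curves.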
Shiga toxin inh: blocks Shiga toxin action in Vero cells; Vero cells, Shiga toxin protein synthesis inhibition reporter; inhibition, % at 38.7 µM; 290,000 tested, 9.2% active; AID 2315; in the data active = inhibition mostly above about 28%, no sharp cut-off; inactive = mostly below about 43%
Each line names hits and unclear results; the compound was inactive in the other large screens. This excerpt belongs to a sample that is enriched for hits. Unless noted, calls follow the shape of the dose curve; as a rule, active = well fitted curve in the direction sought with a large enough effect; inconclusive = small, poorly fitted or top-dose-only effect, or another doubt; inactive = no such curve, though single readings can be large; an effect the other way counts as inactive or inconclusive.

S=C1NC[C@H](Cc2ccccc2)N1CCCCC1CCCCC1	Cycloheximide cs 10.6, Shiga toxin inh 41.6
COC(=O)c1ccc(Nc2ncnc3c2cnn3-c2cccc(C)c2)cc1	none
Cc1ccc2oc(=O)n(CCOc3ccccc3C)c2c1	none
CN(C)S(=O)(=O)c1ccc(C(=O)Nc2ccc3c(c2)CCC3)cc1	Cycloheximide cs 29, Shiga toxin inh 33
C#CCNC(=O)C1=C[C@H](C2CCCCC2)C[C@H](OCc2ccc(CO)cc2)O1	Cycloheximide cs 13.6, Shiga toxin inh 52.4
O=C(Nc1ccc(C(=O)N2CCCC2)cc1)c1ccccc1F	LmPK inh 14µM, Cycloheximide cs 36, Tb PYK inh inconclusive, Shiga toxin inh 66
COc1ccc(OC)c(NC(=O)c2ccc(-c3nc(CSc4ccccc4)c(C)o3)cc2)c1	none (no result: LmPK inh, RE007 growth inh, Cycloheximide cs, Giardia FBPA inh, Shiga toxin inh)
Cn1cccc1/C=N/NC(=O)c1cccc(OC(F)(F)C(F)F)c1	Cycloheximide cs 30, Shiga toxin inh 63
Cc1cc(C(=O)NN=Cc2ccc(OC(=O)c3ccco3)cc2)c(C)o1	none (no result: LmPK inh, Cycloheximide cs, Giardia FBPA inh, Shiga toxin inh)
Cc1nc(Cl)sc1C(=O)Nc1ccc(C(F)(F)F)cc1	Cycloheximide cs 20 (no result: Shiga toxin inh)
CCc1ccc(C2/C=C\CNC(c3ccccc3)C(=O)N2Cc2ccc(C)cc2)cc1 (configuration not stated)	none (no result: LmPK inh, RE007 growth inh, Tb PYK inh)
CC(C)c1ccc(C(=O)NC2=NCCS2)cc1	Cycloheximide cs 53, Shiga toxin inh 63
O=C(NCCCSc1ccccc1)c1cnc(Cl)c(Cl)c1	none (no result: Giardia FBPA inh)
O=c1c2c3c(sc2nc2n1N=C(c1cccs1)CS2)CCCC3	Cycloheximide cs 19, Tb PYK inh inconclusive, Shiga toxin inh 73
Cc1ccc(OCC(=O)Nc2ccc(Cl)cc2)c(-n2nc3ccccc3n2)c1	none
O=C(c1cc(COc2ccccc2)on1)N1CCCC(CN2CCOCC2)C1 (configuration not stated)	Cycloheximide cs 26, Shiga toxin inh 31 (no result: Giardia FBPA inh)
CCCCC(=O)N1CCN(c2nc(-c3ccc(F)cc3)cs2)CC1	none
CC(C)OCCCN1CN(S(=O)(=O)c2cccs2)c2nc3ccccc3nc21	Cycloheximide cs 14
CCc1ccc(-n2c(=O)c3c4c(sc3n(Cc3cc(=O)n5c(C)cccc5n3)c2=O)CCC4)cc1	none (no result: LmPK inh, RE007 growth inh, Cycloheximide cs, Giardia FBPA inh, Shiga toxin inh)
O=C(Nc1ccc2c(c1)C(=O)NC2=O)c1ccc2ncsc2c1	Cycloheximide cs 22.2, Shiga toxin inh 92.5
Nc1nnc(/C=C/c2ccccc2Cl)s1	Cycloheximide cs 36, Shiga toxin inh 47
Nc1ccccc1Nc1nc2ccccc2[nH]1	Cycloheximide cs 27, Shiga toxin inh 34
O=C(NCCc1nc2ccccc2n1Cc1c(F)cccc1Cl)c1ccco1	none (no result: LmPK inh, RE007 growth inh, Cycloheximide cs, Giardia FBPA inh, Shiga toxin inh)
COc1cccc(CSc2nnc(C(F)(F)F)n2Cc2ccc(F)cc2)c1	none
COc1cccc(CNS(=O)(=O)c2cnc(N)nc2)c1	none (no result: LmPK inh, RE007 growth inh, Cycloheximide cs, Giardia FBPA inh, Shiga toxin inh)
O=C1c2ccccc2C(=O)c2c1oc(C(F)(F)F)c2C(=O)c1ccccc1	RE007 growth inh inconclusive, Cycloheximide cs 24
COc1ccc(NC(=O)c2ccc3ncsc3c2)cc1	Cycloheximide cs 57.8, Shiga toxin inh 114.4
Cc1nc2nc(SCC(=O)Nc3cccc(Cl)c3)nn2c(C)c1Cc1ccccc1	none (no result: LmPK inh, RE007 growth inh, Cycloheximide cs, Giardia FBPA inh, Shiga toxin inh)
Cc1ccc2nc(NC(=O)C3CC3C)sc2c1 (configuration not stated)	Cycloheximide cs 37.4, Shiga toxin inh 94.3 (no result: Giardia FBPA inh)
CN1C/C(=C/c2ccncc2)C(=O)/C(=C/c2ccncc2)C1	Cycloheximide cs 32
CN(C)c1ccc(CNc2nc(-c3ccco3)nn2S(=O)(=O)c2ccc3ccccc3c2)cc1	none (no result: LmPK inh, RE007 growth inh, Cycloheximide cs, Giardia FBPA inh, Shiga toxin inh)
FC(F)(F)c1cc(CN2CCCC3(CCNCC3)C2)cc(C(F)(F)F)c1	none (no result: LmPK inh, RE007 growth inh, Cycloheximide cs, Shiga toxin inh)
OCCC1CN(Cc2c(O)ccc3ccccc23)CCN1CCc1ccccc1 (configuration not stated)	Giardia FBPA inh 20µM
O=C(OCCNc1ccc(C(F)(F)F)cc1[N+](=O)[O-])c1cc2ccccc2oc1=O	Cycloheximide cs 18
COc1cccc(NC(=S)NC(=O)/C=C/c2ccco2)c1	Cycloheximide cs 31.0, Giardia FBPA inh inconclusive, Shiga toxin inh 57.9
CCCCOc1ccc(CSCCN=C(N)N)cc1	Cycloheximide cs 31, Shiga toxin inh 42
Cc1ccc(OCc2cc(C(=O)N3CCCC(C)C3)no2)cn1 (configuration not stated)	none (no result: LmPK inh, Cycloheximide cs, Giardia FBPA inh, Shiga toxin inh)
CCN1C(=O)[C@H]2[C@H]3[C@H](O)[C@H](O)C/C(=N/O[C@@H](C)c4cn([C@H](CO)Cc5ccccc5)nn4)[C@@H]3CC[C@@H]2C1=O	none (no result: LmPK inh, RE007 growth inh, Cycloheximide cs, Tb PYK inh, Shiga toxin inh)
CCCCN(CC)C(=O)CCn1c(=O)c2cccn2c2cccnc21	none (no result: LmPK inh, RE007 growth inh, Cycloheximide cs, Giardia FBPA inh, Shiga toxin inh)
COc1ccc(O)c(C(=O)c2cc(C(=O)NCCc3ccccc3)c(=O)n(CCc3ccccc3)c2)c1	Cycloheximide cs 32 (no result: RE007 growth inh)
COC(=O)c1oc2ccccc2c1N	none
CCC1CCCCN1C(=O)CCc1nnc(Cc2c[nH]c3ccccc23)o1 (configuration not stated)	Shiga toxin inh 31
COc1cc(C(=O)ON=C2C(C)=CC(=O)C=C2C)cc(OC)c1OC	Giardia FBPA inh inconclusive
O=C(N/N=C/c1c[nH]c2ccc(Br)cc12)c1ccc2c(c1)OCO2	none
CCCN1C(=O)c2ccc(C(=O)Nc3ccc4c(c3)OCO4)cc2C1=O	none (no result: Giardia FBPA inh)
COCC(=O)N1CCC(Oc2ccc(C(=O)N(C)C3CCCCC3)cc2)CC1	none
O=C(Nc1cccn2ncnc12)c1cccc(C(F)(F)F)c1	Cycloheximide cs 24
CCOC(=O)N1CCN(C(=O)c2cc(COc3c(F)cccc3F)on2)CC1	Cycloheximide cs 74, Shiga toxin inh 129
CN(C)c1ccc(CNCc2cccnc2)cc1	none (no result: LmPK inh, Cycloheximide cs, Giardia FBPA inh, Shiga toxin inh)
COc1ccc(CNC(=O)Cc2csc3nc(-c4ccc(C)cc4)cn23)cc1	none (no result: LmPK inh, RE007 growth inh, Cycloheximide cs, Giardia FBPA inh, Shiga toxin inh)
COc1cc(NC(=O)COc2cccc(OC)c2)cc(OC)c1	none

Screening data deposited in PubChem by National Center for Advancing Translational Sciences (NCATS).
